Values without a mark were called inactive. Records with an inconclusive call do not appear. A call without a number means that no potency is given here. Active and inactive are the calls of the source. Unless noted, calls follow the shape of the dose curve; as a rule, active = well fitted curve in the direction sought with a large enough effect in the repeat runs; inconclusive = weak or mixed curves; inactive = no such curve, though single readings can be large; an effect the other way counts as inactive or inconclusive.
Columns and labels:
[1] = A CellTox Green Cytotoxicity Assay to monitor cytotoxicity in HEK293 cells - 32 hour (AID 1224881); also: nearly all actives have a fitted effect of over 40% in size; also: potency is read from the fitted curve at half-maximal effect
Procedure, shortened: (§1)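 Seeding of HEK293 cells together with cytotoxicity dye preceded a 5 h incubation at 37 C/5% CO2. Test compounds in DMSO were then added and fluorescence monitored across 40 h.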

[2] = A CellTox Green Cytotoxicity Assay to monitor cytotoxicity in HepG2 cells - 0 hour (AID 1224882); also: nearly all actives have a fitted effect of over 35% in size
Procedure, shortened: (§2)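 Nonlytic assay: viable cells exclude the dye, so fluorescence scales with cell death. HepG2 at 600 cells/well, compounds added after 5 h, signal read across 40 h.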

[3] = A CellTox Green Cytotoxicity Assay to monitor cytotoxicity in HepG2 cells - 32 hour (AID 1224883); also: nearly all actives have a fitted effect of over 50% in size; also: potency is read from the fitted curve at half-maximal effect
Procedure, shortened: as §2

[4] = A CellTox Green Cytotoxicity Assay to monitor cytotoxicity in HEK293 cells - 8 hour (AID 1224884); also: nearly all actives have a fitted effect of over 35% in size; also: potency is read from the fitted curve at half-maximal effect
Procedure, shortened: as §1

[5] = qHTS RealTime-Glo MT Cell Viability Assay in HepG2 cells - 16 hour (AID 1224885); also: nearly all actives have a fitted effect of over 50% in size
Procedure, shortened: (§3)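 Cell number in HepG2 cultures estimated from NanoLuc luminescence generated by metabolic reduction of a prosubstrate by living cells. The homogeneous, nonlytic format allowed repeated reads at 0, 8, 16, 24, 32 and 40 h of compound exposure.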

[6] = qHTS RealTime-Glo MT Cell Viability Assay in HEK293 cells - 24 hour (AID 1224886); also: top concentration of the series differs between compounds; nearly all actives have a fitted effect of over 50% in size
Procedure, shortened: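 Homogeneous bioluminescent viability format in HEK293 cells (600 cells/well). Following 5 h at 37 C/5% CO2, 23 nL compound was pintooled; the signal was measured repeatedly during 40 h incubation.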

[7] = qHTS RealTime-Glo MT Cell Viability Assay in HEK293 cells - 8 hour (AID 1224887); also: top concentration of the series differs between compounds; nearly all actives have a fitted effect of over 50% in size
Procedure, shortened: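 Tox21 screen in HEK293 using RealTime-Glo MT chemistry, with cells and reagent co-dispensed. Luminescence proportional to viable cell number was captured at intervals during 40 h compound exposure at 37 C.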

[8] = A CellTox Green Cytotoxicity Assay to monitor cytotoxicity in HEK293 cells - 16 hour (AID 1224888); also: nearly all actives have a fitted effect of over 35% in size; also: potency is read from the fitted curve at half-maximal effect
Procedure, shortened: as §1

[9] = A CellTox Green Cytotoxicity Assay to monitor cytotoxicity in HepG2 cells - 8 hour (AID 1224890); also: nearly all actives have a fitted effect of over 45% in size; also: potency is read from the fitted curve at half-maximal effect
Procedure, shortened: as §2

[10] = qHTS assay to identify small molecule antagonists of the estrogen receptor alpha (ER-alpha) signaling pathway using the BG1 cell line in the presence of 0.1 nM 17-beta-estradiol - cell viability counter screen (AID 1259241); also: nearly all actives have a fitted effect of over 40% in size
Procedure, shortened: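 Cells were plated and left 24 hr, compounds in DMSO were pinned in, 17beta-estradiol was added to 0.1 nM final, and after 22 hr CellTiter-Fluor reagent was added for 30 min before fluorescence was read.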

[11] = qHTS assay to identify small molecule antagonists of the androgen receptor (AR) signaling pathway using the MDA cell line in the presence of 0.5 nM R1881 - cell viability counter screen (AID 1259242); also: nearly all actives have a fitted effect of over 45% in size
Procedure, shortened: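 R1881 at 0.5 nM final stimulated MDA-kb2 cells during 16 hr compound treatment at 37C. Cytotoxicity read: CellTiter-Fluor fluorescence after 30 min.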

[12] = biological target: Androgen receptor (Homo sapiens) (UniProt P10275); experiment: qHTS assay to identify small molecule antagonists of the androgen receptor (AR) signaling pathway using the MDA cell line in the presence of 0.5 nM R1881 (AID 1259243); also: nearly all actives have a fitted effect of over 50% in size
Androgen receptor (Homo sapiens), sequence (P10275 whole entry, looked up): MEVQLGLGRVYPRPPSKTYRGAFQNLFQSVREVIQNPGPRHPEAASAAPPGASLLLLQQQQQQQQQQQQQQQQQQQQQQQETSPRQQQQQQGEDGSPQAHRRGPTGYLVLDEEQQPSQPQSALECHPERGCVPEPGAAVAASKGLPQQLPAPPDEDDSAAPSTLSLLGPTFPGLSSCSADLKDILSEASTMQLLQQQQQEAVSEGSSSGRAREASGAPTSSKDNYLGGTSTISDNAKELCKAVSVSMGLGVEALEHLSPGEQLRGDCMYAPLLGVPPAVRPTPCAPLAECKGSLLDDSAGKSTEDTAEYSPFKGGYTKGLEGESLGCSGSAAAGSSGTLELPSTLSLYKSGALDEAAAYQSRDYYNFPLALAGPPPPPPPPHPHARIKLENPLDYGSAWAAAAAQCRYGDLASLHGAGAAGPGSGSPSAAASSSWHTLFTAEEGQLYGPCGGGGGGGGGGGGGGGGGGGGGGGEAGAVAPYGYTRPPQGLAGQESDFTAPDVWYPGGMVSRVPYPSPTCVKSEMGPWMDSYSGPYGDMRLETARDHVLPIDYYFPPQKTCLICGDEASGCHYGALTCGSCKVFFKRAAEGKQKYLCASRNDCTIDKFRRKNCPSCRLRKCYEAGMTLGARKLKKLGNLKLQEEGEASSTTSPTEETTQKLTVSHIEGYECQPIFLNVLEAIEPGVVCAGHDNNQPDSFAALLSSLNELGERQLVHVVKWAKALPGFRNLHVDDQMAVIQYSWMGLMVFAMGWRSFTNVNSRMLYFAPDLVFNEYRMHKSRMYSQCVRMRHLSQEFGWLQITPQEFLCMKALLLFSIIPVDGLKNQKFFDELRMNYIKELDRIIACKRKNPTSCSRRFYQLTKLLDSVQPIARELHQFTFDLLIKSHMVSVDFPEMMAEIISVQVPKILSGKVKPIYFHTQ
Procedure, shortened: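 We exposed MDA-kb2 cells to compounds under 0.5 nM R1881 stimulation for 16 hr at 37C and quantified MMTV-driven luciferase by luminescence.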

[13] = biological target: Estrogen receptor (Homo sapiens) (UniProt P03372); experiment: qHTS assay to identify small molecule antagonists of the estrogen receptor alpha (ER-alpha) signaling pathway using the BG1 cell line in the presence of 0.1 nM 17-beta-estradiol (AID 1259244); also: nearly all actives have a fitted effect of over 50% in size
Estrogen receptor (Homo sapiens), sequence (P03372 whole entry, looked up): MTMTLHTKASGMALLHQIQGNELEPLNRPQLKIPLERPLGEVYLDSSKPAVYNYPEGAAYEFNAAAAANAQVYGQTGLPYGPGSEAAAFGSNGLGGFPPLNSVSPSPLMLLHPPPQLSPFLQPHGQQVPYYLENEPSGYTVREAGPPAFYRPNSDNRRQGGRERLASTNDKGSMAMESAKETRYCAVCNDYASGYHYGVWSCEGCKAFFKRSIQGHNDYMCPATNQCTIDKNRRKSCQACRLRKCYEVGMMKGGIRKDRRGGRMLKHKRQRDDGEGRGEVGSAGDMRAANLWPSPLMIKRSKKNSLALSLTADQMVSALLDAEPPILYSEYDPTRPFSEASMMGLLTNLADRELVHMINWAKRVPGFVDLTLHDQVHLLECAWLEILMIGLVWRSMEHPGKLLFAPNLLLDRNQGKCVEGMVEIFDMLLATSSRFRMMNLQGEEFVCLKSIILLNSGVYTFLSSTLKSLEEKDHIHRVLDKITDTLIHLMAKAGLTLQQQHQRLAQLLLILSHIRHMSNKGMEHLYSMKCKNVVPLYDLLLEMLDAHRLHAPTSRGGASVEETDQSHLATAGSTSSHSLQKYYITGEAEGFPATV
Procedure, shortened: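 VM7Luc4E2; 4xERE-luciferase; 0.1 nM E2 final; 22 h co-incubation, 37C; ONE-Glo luminescence after 30 min at room temperature.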

[14] = qHTS assay to identify small molecule HDAC inhibitors (AID 1259364);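 also: wild-type HCT-116 cells with endogenous class I/II HDAC activity; top concentration of the series differs between compounds; nearly all actives have a fitted effect of over 45% in size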
Procedure, shortened: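 Relative class I and II HDAC activity is taken from the luminogenic signal in HCT-116 cells, with compound exposure 2 hr and reagent development 30 min at room temperature.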

[15] = qHTS assay to identify small molecule HDAC inhibitors - cell viability counter screen (AID 1259365)
Procedure, shortened: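 Counter screen in wild-type HCT-116 cells: compounds dissolved in DMSO are pin-transferred onto overnight-plated cells and left 2hr at 37C. ATP-based CellTiter-Glo luminescence then measures viable cells.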

[16] = qHTS assay to identify small molecule agonists of the sonic hedgehog signaling (Shh) pathway - cell viability counter screen (AID 1259366); also: nearly all actives have a fitted effect of over 50% in size
Procedure, shortened: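 Cells are plated at 2,000 per well and left 4hr at 37C, 5% CO2 before compound addition. After 23hr of treatment, CellTiter-Fluor reagent is added for 1hr at 37C and fluorescence is measured.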

[17] = qHTS assay to identify small molecule antagonists of the sonic hedgehog signaling (Shh) pathway - cell viability counter screen (AID 1259367); also: nearly all actives have a fitted effect of over 55% in size
Procedure, shortened: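 Seed 3T3 Gli1-Luc cells at 2,000 per well; incubate 4 hr; add compound in DMSO, then conditioned medium; incubate at 37C with 5% CO2; add CellTiter-Fluor after 23 hr; read fluorescence 1 hr later.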

[18] = qHTS assay to identify small molecule agonists of the sonic hedgehog signaling (Shh) pathway (AID 1259368; calls by dose curve;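 also: NIH/3T3-derived 3T3Gli1-Luc cells carrying a stable Gli1-driven firefly luciferase reporter; series mostly up to about 92 µM; nearly all actives have a fitted effect of over 15% in size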)
Procedure, shortened: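 Mouse fibroblast (NIH/3T3) reporter cells with stably integrated Gli1-Luc were treated 24 hr with compound; firefly luciferase luminescence served as the read-out.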

[19] = qHTS assay to identify small molecule phospholipidosis (PLD) inducers (AID 1259344; active = well fitted curve in the direction sought with a large enough effect; an effect the other way counts as inactive or inconclusive)
Procedure, shortened: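 Quantitative HTS in HepG2: compound plus LipidTOX Red dye for 24 h, paraformaldehyde fixation with Hoechst 33342, widefield high-content imaging; amiodarone as positive and DMSO as negative control.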

[20] = qHTS RealTime-Glo MT Cell Viability Assay in HepG2 cells - 0 hour (AID 1224889); also: nearly all actives have a fitted effect of over 50% in size
Procedure, shortened: as §3

## CCCc1c(OCCCOc2ccc(OCC(=O)O)cc2)ccc(C(C)=O)c1O
[1]
  Potency: inactive
[2]
  Potency: inactive
[3]
  Potency: inactive
[4]
  Potency: inactive
[5]
  Potency: inactive
[6]
  Potency: inactive
[7]
  Potency: inactive
[8]
  Potency: inactive
[9]
  Potency: inactive
[10]
  Potency: inactive
[11]
  Potency: inactive
[12]
  Potency: inactive
[13]
  Potency: inactive
[14]
  Potency: inactive
[15]
  Potency: inactive
[16]
  Potency: inactive
[17]
  Potency: inactive
[18]
  Potency: inactive

## CN1C(=O)CC(C)(c2ccccc2)C1=O (configuration not stated)
[1]
  Potency: inactive
[2]
  Potency: inactive
[3]
  Potency: inactive
[4]
  Potency: inactive
[5]
  Potency: inactive
[6]
  Potency: inactive
[7]
  Potency: inactive
[8]
  Potency: inactive
[9]
  Potency: inactive
[10]
  Potency: inactive
[11]
  Potency: inactive
[13]
  Potency: inactive
[19]
  outcome: inactive
[14]
  Potency: inactive
[15]
  Potency: inactive
[16]
  Potency: inactive
[17]
  Potency: inactive
[18]
  Potency: inactive

## CCCCC(CC)CNCC(CC)CCCC (configuration not stated)
[1]
  Potency: inactive
[2]
  Potency: inactive
[3]
  Potency: inactive
[4]
  Potency: inactive
[5]
  Potency: inactive
[6]
  Potency: inactive
[7]
  Potency: inactive
[8]
  Potency: inactive
[20]
  Potency: inactive
[9]
  Potency: inactive
[10]
  Potency: inactive
[11]
  Potency: inactive
[14]
  Potency: inactive
[15]
  Potency: inactive
[16]
  Potency: inactive
[17]
  Potency: inactive

## C=C(C)C(=O)OCCOC(=O)CC(C)=O
[1]
  Potency: inactive
[2]
  Potency: inactive
[3]
  Potency: inactive
[4]
  Potency: inactive
[5]
  Potency: inactive
[6]
  Potency: inactive
[7]
  Potency: inactive
[8]
  Potency: inactive
[20]
  Potency: inactive
[9]
  Potency: inactive
[10]
  Potency: inactive
[11]
  Potency: inactive
[14]
  Potency: inactive
[15]
  Potency: inactive
[16]
  Potency: inactive
[17]
  Potency: inactive
[18]
  Potency: inactive

## CC1C2CC(CC2C2CCCC(O)C2)C1(C)C (configuration not stated)
[1]
  Potency: 49 µM (active)
[2]
  Potency: inactive
[3]
  Potency: 43.6 µM (active)
[4]
  Potency: 43.6 µM (active)
[5]
  Potency: inactive
[6]
  Potency: inactive
[7]
  Potency: inactive
[8]
  Potency: 49 µM (active)
[20]
  Potency: inactive
[9]
  Potency: 43.6 µM (active)
[10]
  Potency: inactive
[11]
  Potency: inactive
[14]
  Potency: inactive
[17]
  Potency: inactive
[18]
  Potency: inactive

## COc1cc2[nH]c(=O)[nH]c(=O)c2cc1OC
[1]
  Potency: inactive
[2]
  Potency: inactive
[3]
  Potency: inactive
[4]
  Potency: inactive
[5]
  Potency: inactive
[6]
  Potency: inactive
[7]
  Potency: inactive
[8]
  Potency: inactive
[10]
  Potency: inactive
[11]
  Potency: inactive
[13]
  Potency: inactive
[19]
  outcome: inactive
[15]
  Potency: inactive
[16]
  Potency: inactive
[17]
  Potency: inactive
[18]
  Potency: inactive

## COC(=O)CC(=O)C(C)(C)C
[1]
  Potency: inactive
[2]
  Potency: inactive
[3]
  Potency: inactive
[4]
  Potency: inactive
[5]
  Potency: inactive
[6]
  Potency: inactive
[7]
  Potency: inactive
[8]
  Potency: inactive
[20]
  Potency: inactive
[10]
  Potency: inactive
[11]
  Potency: inactive
[13]
  Potency: inactive
[14]
  Potency: inactive
[15]
  Potency: inactive
[16]
  Potency: inactive
[17]
  Potency: inactive
[18]
  Potency: inactive

— PubChem BioAssay (Tox21)
